Among all 310,000 compounds or so, about 17,000 (5.5%) were called active. Roughly 11% stayed inconclusive and do not appear here. Many of the other results were omitted from the sample, so actives are more common in it than they were. Unmarked numbers belong to inactive results. Calls come from the whole dose curve; as a rule, active = well fitted inhibition curve with a large enough effect; inconclusive = small, poorly fitted or top-dose-only effect, or effect the other way; inactive = no such curve, though single readings can be large or run the other way.
molecular target: Nuclear receptor ROR-gamma (Mus musculus) (UniProt P51450); experiment: qHTS for inhibitors of ROR gamma transcriptional activity; conditions: Drosophila S2 Gal4-RORgamma UAS-luciferase reporter, 20 h; series mostly up to 53.6 µM; activity change, negative = inhibition: at the top concentration; note: nearly all actives have a fitted effect of over 60% in size
Sequence (P51450 whole entry, looked up, the tested form may be a part): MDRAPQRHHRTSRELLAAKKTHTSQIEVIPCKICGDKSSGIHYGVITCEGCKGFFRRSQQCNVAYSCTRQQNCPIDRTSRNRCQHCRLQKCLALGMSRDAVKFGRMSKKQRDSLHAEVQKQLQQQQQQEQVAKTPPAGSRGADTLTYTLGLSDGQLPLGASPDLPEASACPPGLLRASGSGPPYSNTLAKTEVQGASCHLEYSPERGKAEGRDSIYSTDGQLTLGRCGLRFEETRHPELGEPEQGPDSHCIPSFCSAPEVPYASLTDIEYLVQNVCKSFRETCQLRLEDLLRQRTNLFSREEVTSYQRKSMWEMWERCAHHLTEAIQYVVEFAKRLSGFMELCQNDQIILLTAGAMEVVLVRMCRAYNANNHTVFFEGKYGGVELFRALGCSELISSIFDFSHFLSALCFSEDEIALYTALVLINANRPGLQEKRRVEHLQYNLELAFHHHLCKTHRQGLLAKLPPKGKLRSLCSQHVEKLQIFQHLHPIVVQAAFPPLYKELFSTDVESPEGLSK
In short: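 Drosophila Schneider cells stably carrying a metallothionein-driven Gal4 DBD–ROR gamma fusion and a UAS-Photinus luciferase reporter were exposed to compound for 1 hr, then induced with copper sulfate (700 uM final) for 20 hr at ambient temperature before luminescence reading.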
% is set by controls: 0 for no effect and ±100 for the full control effect; potency is the fitted concentration of half-maximal effect.

SMILES	activity change, negative = inhibition	Potency
COc1ccccc1N(CC(=O)NC1CCCC1)C(=O)C1(C)CC(=O)N=C2C=CC(C)=CN21 (stereo unspecified)	-3.48%	
CCOC(=O)N1CCN(C(=O)C(C)NC(=O)c2ccco2)CC1 (stereo unspecified)	10.7%	
Cc1ccc(C(CNC(=O)Nc2cccc(C)c2)N2CCN(C)CC2)cc1 (stereo unspecified)	-13%	
CCOc1ccccc1N=C1NC(=O)CS1	-3.07%	
CCOc1ccc(OCc2ccc(C(=O)N(C)c3ccccc3)o2)cc1	41.7%	
COc1ccccc1N1CCN(C(=O)c2cc(=O)c3cc(C)cc(C)c3o2)CC1	-7%	
O=c1c2c(nc3nc[nH]n13)CCC2	11.8%	
Cc1cccc(OCC(O)CN2CCN(S(=O)(=O)c3ccc(C)cc3C)CC2)c1 (stereo unspecified)	11.8%	
Cc1cccc(NC(=O)c2cccnc2Cl)n1	7.82%	
CCn1cc(/C=C(\NC(=O)c2cc(OC)c(OC)c(OC)c2)C(=O)N2CCN(C)CC2)c2ccccc21	0.404%	
Cc1ccc(NC(=S)N(CCCN2CCC(C)CC2)Cc2ccco2)cc1	-10.4%	
Nc1nc(SCC(=O)Nc2ccc(Cl)cc2C(F)(F)F)n[nH]1	0.96%	
CC(Sc1nnc2c(n1)C1CCC2(C)C1(C)C)C(=O)Nc1ccccc1 (stereo unspecified)	8.52%	
COCCN(C(=S)Nc1cccc(Cl)c1C)C(C)c1ccco1 (stereo unspecified)		7.94 µM (active)
CC(=O)Nc1ccc(S(=O)(=O)N(C)CC(=O)NCCC2=CCCCC2)cc1	-2.84%	
CCc1ccc(NC(=O)CSc2nc3ccccc3c(=O)n2CCN2CCOCC2)cc1	42.2%	
CCN1C(=S)N[C@@H](c2cccc(C(F)(F)F)c2)C(C(=O)OC)=C1C	-38.5%	
COc1ccc(/C=C2\NC(=O)[C@@H]3Cc4ccccc4CN3C2=O)cc1	17.6%	
CC(=N\NC(=O)c1cc(Br)ccc1O)/C(=N/O)C(=O)Nc1ccccc1		7.94 µM (active)

SMILES	activity change, negative = inhibition	Potency
COc1ccc(C(=O)Cc2cnn(-c3ccccc3)c2)c(O)c1	27.6%	
Cc1cc(C)n(-c2c(F)c(F)c(COC(=O)c3ccccc3)c(F)c2F)n1	22%	
CC1(C(=O)N/N=C/c2cc3c(cc2Br)OCO3)CC1(Br)Br (stereo unspecified)	20%	
O=S(=O)(c1ccc(Cl)s1)N1CCC2(CC1)OCCO2	3.72%	
COc1cc([N+](=O)[O-])cc([N+](=O)[O-])c1NC(=O)N1CCOCC1	-23.8%	
CCOc1ccccc1/C=N/NC(=O)CNC(=O)COc1ccccc1	12.2%	
COc1ccc(CNc2nccs2)cc1	-17.8%	
CC(Sc1nncn1C)C(=O)Nc1cc(C(F)(F)F)ccc1N1CCOCC1 (stereo unspecified)	11.5%	
O=c1[nH]cnc2c1c(-c1ccccc1)cn2-c1ccc(F)cc1	18.3%	
NC(=O)N1CCc2ccccc21	1.35%	
CC1CC(C)CN(CCCNC(=O)Cn2ncc3c([nH]c4ccccc43)c2=O)C1 (stereo unspecified)	-11.2%	
COc1cc(C(=O)N/C(=C\c2cn(C)c3ccccc23)C(=O)N2CCOCC2)cc(OC)c1OC	-8.8%	
CC(=O)N/N=C(\C)c1ccc(Br)cc1Br		10 µM (active)
CC(C)OC(=O)c1ccc(COc2ccc3ccc(=O)oc3c2)o1	3.55%	
O=C(Nc1ccccc1Cl)Nn1cnnc1	-16.9%	
Cc1ccc(-c2ccc(=O)n(Cc3ccc(F)cc3Cl)n2)cc1	-1.89%	
O=C(COc1ccc2ccc(=O)oc2c1)NCC(O)c1ccccc1 (stereo unspecified)	0.846%	
CCC1(CC)Cc2ccccc2-c2nc(CCl)[nH]c(=O)c21		11.2 µM (active)
O=C(NCCCN1CCOCC1)c1cc(-c2cccc(O)c2)on1	-16.9%	

SMILES	activity change, negative = inhibition	Potency
O=c1cc(-c2ccc(O)cc2)oc2c(-c3cc(-c4cc(=O)c5c(O)cc(O)cc5o4)ccc3O)c(O)ccc12	5.83%	
CCOC(=O)c1sc2nc(C)[nH]c(=O)c2c1C	18.3%	
CC(=O)c1cccc(NC(=S)N2CCCC2)c1	-4.06%	
Cc1cccc(OCCC(=O)Nc2cc(S(=O)(=O)N3CCCCC3)ccc2N2CCOCC2)c1	-0.287%	
Cc1ccc(/C=N/NC(=S)NC2CCCCC2)o1		0.251 µM (active)
CCOc1ccc(CCNC(=O)CCc2nnc3ccc(N4CCCC4)nn23)cc1OCC	1.07%	
O=C(NCc1ccccc1Cl)C1CCN(c2ncnc3c2nc2n3CCCCC2)CC1	-7.55%	
Cc1cc(NC(=O)CN2CCCC(C)C2)n(-c2nc3ccccc3s2)n1 (stereo unspecified)		1.58 µM (active)
Cc1cc(C)cc(C(=O)OCC(=O)NCCNC(=O)COC(=O)c2cc(C)cc(C)c2)c1		0.0708 µM (active)
Cc1ccc2c(C)c(C(=O)N(C)Cc3ccncn3)oc2c1C	-42.7%	
CCOC(=O)c1c(C)c(C(=O)NCCc2ccc(S(N)(=O)=O)cc2)c(C)n1CC	-16.7%	
CCn1ccnc1CN(C)C(=O)c1cc(COc2ccc(Cl)cc2OC)on1	30%	
COc1ccc(-c2cc(C(=O)N3CCN(Cc4ccc5c(c4)OCO5)CC3)on2)cc1OC	0.905%	
CCOC(=O)COc1nc(C)cc(C(F)(F)F)c1C#N	1.74%	
Nc1nc(C23CC4CC(CC(C4)C2)C3)cs1	-0.833%	
CCCCCc1c(C)nc(N2CCN(Cc3ccc4c(c3)OCO4)CC2)[nH]c1=O	-4.87%	
COc1ccc(S(=O)(=O)n2cnc3ccccc32)c(C)c1	40%	
O=C(COC(=O)c1ccc(Oc2ccccc2)cc1)Nc1nnc(-c2ccccc2)o1		2.82 µM (active)

Source: PubChem BioAssay AID2551 (National Center for Advancing Translational Sciences (NCATS), 2010)
